The source of these data is article PMC7819943, “Rice protein-binding microarrays: a tool to detect cis-acting elements near promoter regions in rice”.

In all, about 35,000 sequences were measured (“fluorescence intensity (a.u.)”: median about 10,000, highest 2% from about 52,000 on). The sample holds the highest values, similar sequences and a random draw of the others, so the mix is not that of the screen.

In the assay the target is T1, OsWOX13 (Oryza sativa, UniProt Q5QMM3 1-267).
T1 sequence: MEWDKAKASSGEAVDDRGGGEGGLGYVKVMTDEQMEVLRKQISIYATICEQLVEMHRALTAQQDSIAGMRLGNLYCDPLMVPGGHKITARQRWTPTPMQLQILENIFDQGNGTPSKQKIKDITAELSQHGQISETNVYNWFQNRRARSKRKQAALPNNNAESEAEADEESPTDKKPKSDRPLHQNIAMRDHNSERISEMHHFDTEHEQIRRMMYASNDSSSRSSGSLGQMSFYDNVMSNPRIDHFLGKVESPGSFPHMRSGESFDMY
Nature of the assay: protein-binding microarray (RPBM); PBS, 2% BSA, 51.3 ng/ul salmon testes DNA, 50 uM zinc acetate, 200 nM TF, 25 C, 1 h; high values mean tight binding. Conditions: protein: recombinant; tags: N-terminal polyhistidine and DsRed monomer fusion (pET32a); label: CyDye5-dUTP incorporated in the synthesized complementary strand; 3' TTTTT single-stranded linker to array surface; dsDNA, one strand shown. In a few lines:
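In PBS with 2% BSA, salmon testes DNA and 50 µM zinc acetate, 200 nM protein was incubated on a custom Agilent array at 25 °C for 1 h and then washed off. The array had been made double-stranded by primer extension with Cy5-dUTP and blocked with 2% BSA. The proteins were transcription factors fused N-terminally to polyhistidine and DsRed, expressed in E. coli BL21-CodonPlus and purified on Ni–NTA. The binding signal is per-feature fluorescence intensity (arbitrary units) from an Axon 4000B scanner.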
“CAGCCCTTAATTGAATTTGGCCCAGCTAGTTCCCGGGCCCCGGAGTCACCTAGTGCAG”: the binding signal was 30600 fluorescence intensity (a.u.).

Regarding “GAAGATTGAGCTCTGCAGCAACAACCCAAACACACAAAGCCGGAGTCACCTAGTGCAG”, the binding signal was 3290 fluorescence intensity (a.u.).

For “GTACCTACCAGTAATTAATCAGCAGGCTCACTGTAATCAACGGAGTCACCTAGTGCAG”, the binding signal was 3470 fluorescence intensity (a.u.).

Turning to “GTATTGTGATTTGTGAATCAGTGAATATGTGAATGTGATTCGGAGTCACCTAGTGCAG”, the binding signal was 13200 fluorescence intensity (a.u.).

For “TTGTGACTTGACTTTGCCAATCTTAGTCTATTTTCTCGAGCGGAGTCACCTAGTGCAG”, the binding signal was 5270 fluorescence intensity (a.u.).

On to “TCAAAATCAGTTTGAGTAAATTTTATTTTGGTTCAACTTTCGGAGTCACCTAGTGCAG”, for which the binding signal was 6800 fluorescence intensity (a.u.).

Regarding “CTCCACTAATCTAAAATTTGTTTAATGGATCATTGCATCACGGAGTCACCTAGTGCAG”, the binding signal was 16000 fluorescence intensity (a.u.).

For the sequence “TTTATGATTATATTCGTAATGCTACATAATTTGATATGATCGGAGTCACCTAGTGCAG”, the binding signal was 28100 fluorescence intensity (a.u.).

Regarding “AAGCATCAATTCGTTGCCTGATTAGTACAACACTGTTGTGCGGAGTCACCTAGTGCAG”, the binding signal is 5420 fluorescence intensity (a.u.).

As to “TGCCGATTGATCTTTTATCCTTTGGGGCATATGCTCGAGTCGGAGTCACCTAGTGCAG”, the binding signal is 24400 fluorescence intensity (a.u.).

In the case of “GTGGTTGTATTAAATATATTGATAGTTAGGTATATGAATACGGAGTCACCTAGTGCAG”, the binding signal was 4110 fluorescence intensity (a.u.).

Take “GAAATTGAAGATGATGTGACTGAAAAGTTGTGTATATGACCGGAGTCACCTAGTGCAG”: the binding signal was 17200 fluorescence intensity (a.u.).

For the sequence “TCAAAATTGGAAGTTTGATTGAAATTGGAACGATGTGACGCGGAGTCACCTAGTGCAG”, the binding signal was 61400 fluorescence intensity (a.u.).

As for “ATATAATGGGCACTATGATTTGCTCTAAATATTGGTCATTCGGAGTCACCTAGTGCAG”, the binding signal was 28800 fluorescence intensity (a.u.).

As to “ATATTCAGCTGATTGGGGCATTGGGTATTTGCAGTGAGCACGGAGTCACCTAGTGCAG”, the binding signal is 18500 fluorescence intensity (a.u.).

As for “CCCCATCGTCACTTATAATTTATGAATAAAACTTTTAGATCGGAGTCACCTAGTGCAG”, the binding signal was 4840 fluorescence intensity (a.u.).

For the sequence “TAATCGTATTAATTGATCAACAGGCTAGGCCAGCCAAACACGGAGTCACCTAGTGCAG”, the binding signal is 13200 fluorescence intensity (a.u.).

For the sequence “CTTGATTGGATCAGGATCATTTGGCATGGTTTACAAGGGCCGGAGTCACCTAGTGCAG”, the binding signal was 65100 fluorescence intensity (a.u.).

Consider “CAAAGATTTCACTGTTTAATCTAATCTTGTGGATTTTATGCGGAGTCACCTAGTGCAG”, for which the binding signal was 3590 fluorescence intensity (a.u.).

Consider “TTGTATAAATTGGCTATTAGATTGGCTATAGATTAATTGGCGGAGTCACCTAGTGCAG”, for which the binding signal was 58900 fluorescence intensity (a.u.).

Consider “ATAATTATTATGTCTGGTAGGATAGGATTTAGATGGTAAGCGGAGTCACCTAGTGCAG”, for which the binding signal was 5670 fluorescence intensity (a.u.).

As to “CTCCAATTCATCTATAATCAATCTAATAGCCAATTCATACCGGAGTCACCTAGTGCAG”, the binding signal is 5900 fluorescence intensity (a.u.).

“TTTAATTTTGAATTTTAATTAATTGGAGTTTACACGGACTCGGAGTCACCTAGTGCAG”: the binding signal is 39800 fluorescence intensity (a.u.).

For “GTCAATCATTGTTCTATGAGCTAGATGATAAAGATGACAACGGAGTCACCTAGTGCAG”, the binding signal is 8180 fluorescence intensity (a.u.).

Turning to “CATTTGCTGGATGTGCTCCTTACTTAATATTTATGCATGGCGGAGTCACCTAGTGCAG”, the binding signal was 52600 fluorescence intensity (a.u.).

As to “TGTCTAATTGGTATCGTGAAGACTCTGAACCATTTCCATCCGGAGTCACCTAGTGCAG”, the binding signal was 35200 fluorescence intensity (a.u.).

With “ACTAGACAATTTGAATTTACAACTATATATACTCCCAATCCGGAGTCACCTAGTGCAG”, the binding signal was 3250 fluorescence intensity (a.u.).

With “GAATAGACCGAAATTAATTAAGGCAGTAATCACCCAGATGCGGAGTCACCTAGTGCAG”, the binding signal was 16100 fluorescence intensity (a.u.).

Turning to “TAGTAGATTGATTTCCTTAACCGAATATAGCAGGAATCCGCGGAGTCACCTAGTGCAG”, the binding signal was 52900 fluorescence intensity (a.u.).

Take “TTGATTAGATGCGCTGTGTGGCTTCTTGTTCAGTGACAGGCGGAGTCACCTAGTGCAG”: the binding signal was 32400 fluorescence intensity (a.u.).

With “GTGATTGATATCGATTCTGATTGATGCCTTTGCCTGGTACCGGAGTCACCTAGTGCAG”, the binding signal was 57000 fluorescence intensity (a.u.).

Consider “TATTAATTGGATAAAGTCATCTATATTAATGTGGATAATACGGAGTCACCTAGTGCAG”, for which the binding signal was 17600 fluorescence intensity (a.u.).

Consider “CTCCGATTAATGTGGAAATTTCTAACCTCTACAGCGAACGCGGAGTCACCTAGTGCAG”, for which the binding signal is 6190 fluorescence intensity (a.u.).

Consider “CAAGATAATTACAAGTTTATAAAACAAACTACTACAGGGACGGAGTCACCTAGTGCAG”, for which the binding signal is 27200 fluorescence intensity (a.u.).

As to “ACATGTTTTATCAATTAGTAGTATGGGCATATTACTAGTGCGGAGTCACCTAGTGCAG”, the binding signal is 17800 fluorescence intensity (a.u.).

On to “CTTGATTGTTCTTTCTTGCTCAAATGCCGGCCTGTGTTGGCGGAGTCACCTAGTGCAG”, for which the binding signal was 53200 fluorescence intensity (a.u.).

For “CCAATGATTGATCGATTTCTCTCCATACGCCGTGTGCCAACGGAGTCACCTAGTGCAG”, the binding signal is 59700 fluorescence intensity (a.u.).

For the sequence “ATATGATAGAAAAGTTGTGTATGTATGAAATGTTTGATGTCGGAGTCACCTAGTGCAG”, the binding signal was 9060 fluorescence intensity (a.u.).

On to “CCGCACCTAAATTGATTGATTATTAATTTAACTGCCGCTCCGGAGTCACCTAGTGCAG”, for which the binding signal is 65500 fluorescence intensity (a.u.).

With “TGAAAATGATTTGGGATGGCATTTCAGCGGGTTGGGCTCACGGAGTCACCTAGTGCAG”, the binding signal is 22000 fluorescence intensity (a.u.).

“ATGAAATGATTTGATTGAAATATTATGAAATGATTTGAGACGGAGTCACCTAGTGCAG”: the binding signal was 39500 fluorescence intensity (a.u.).

On to “CACATACTATACTACATTAATTATATTCTGATGAAATCCGCGGAGTCACCTAGTGCAG”, for which the binding signal is 4130 fluorescence intensity (a.u.).

For “CGTGTGCAGTGCAGTGATGATTGAGAAAGGCCATGCCATACGGAGTCACCTAGTGCAG”, the binding signal was 3900 fluorescence intensity (a.u.).

In the case of “CGGTCATCAATCTCATCAGCTACATCCCAAAGGGGAATCACGGAGTCACCTAGTGCAG”, the binding signal was 5580 fluorescence intensity (a.u.).

“ACAATTAATTTAATTAAATTGAGGTCAGCCATGCATGCAGCGGAGTCACCTAGTGCAG”: the binding signal was 64800 fluorescence intensity (a.u.).

With “TTTTATCTCACCAATCAATTTAATTTCTTTATTTATTTTCCGGAGTCACCTAGTGCAG”, the binding signal was 6870 fluorescence intensity (a.u.).

Turning to “ATAGTATATGATGGATGAGATGGATGCATAGATGGATTGGCGGAGTCACCTAGTGCAG”, the binding signal is 3330 fluorescence intensity (a.u.).

Regarding “ATGTTAATGCAAAATAAATTAAATACATAGCAAGGTACTACGGAGTCACCTAGTGCAG”, the binding signal is 11200 fluorescence intensity (a.u.).

As to “GATCAATAATTGAATATATTTTAATAATAAATTTGTCTTGCGGAGTCACCTAGTGCAG”, the binding signal is 55500 fluorescence intensity (a.u.).

As to “ACAAATTGAGTGTTATAGTGAGATGGCATCGGAGATGAGCCGGAGTCACCTAGTGCAG”, the binding signal is 32400 fluorescence intensity (a.u.).

As to “ATAATTATTTGTTTTCAGTCATGTATCTTCATCTTATACACGGAGTCACCTAGTGCAG”, the binding signal is 6340 fluorescence intensity (a.u.).

Take “GCTTAATTGATTAATTTGCTGGACGAGGAATCTTCTATGTCGGAGTCACCTAGTGCAG”: the binding signal was 64600 fluorescence intensity (a.u.).

Regarding “ACCAGGAAGTCATAAATTAATGGATCGAATATGACCTGCTCGGAGTCACCTAGTGCAG”, the binding signal is 3160 fluorescence intensity (a.u.).

For “CATGATGATAGTGATAGCAACTCAAGCAATACTAACGCACCGGAGTCACCTAGTGCAG”, the binding signal was 14700 fluorescence intensity (a.u.).
